From PubChem
LMP1 NFkB inh = inhibitors of Epstein-Barr LMP1-induced NF-kappaB reporter. inhibition, % at 12.5 µM. LMP1-induced NF-kappaB luciferase reporter cells, luminescence. 350,000 compounds, 0.69% hits; in the data active = inhibition above about 41%; inconclusive = no clear call, values can overlap the other calls
MITF TRPM1 inh = MITF TRPM1 promoter inhibition in SK-MEL-5 cells. 330,000 compounds, 0.83% hits. SK-MEL-5 TRPM1 promoter luciferase, 24 h. inhibition, % at 12.5 µM. AID 488899;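 active = mean inhibition across replicates of 60% or more, whatever share of single replicates reaches that level; inconclusive = some that reach 60%, reason not given; inactive = mean inhibition across replicates below 60%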
PAX8 inh HTS = inhibitors of PAX8 transcriptional activity in RMG-I cells; 360,000 compounds, 1.2% hits; inhibition, % at 12.6 µM; RMG-I TPO-luciferase reporter, SteadyGlo, 24 h; AID 652154;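 active = mean replicate inhibition at least 60% with every replicate also reaching 60%; inconclusive = only one of the two criteria is met; inactive = mean below 60% and not all replicates reaching 60%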;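 note: luciferase light reporting Pax8 driven TPO promoter activity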
LGR2 antag = inhibitors of bursicon-induced Drosophila LGR2 receptor cAMP signaling. 380,000 compounds, 0.35% hits. AID 720647. inhibition, % at 9.99 µM. HEK293 LGR2, CRE-luciferase, bursicon-stimulated, 4 h;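 active = drop in luminescence signal, shown as inhibition above about 50% in the replicate tests, limit read from the data, passing the limit was not always enough; inconclusive = probably only some replicates passing the limit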;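 note: agonist challenge used bursicon conditioned medium at about half maximal strength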
EWS-Fli block = blocks EWS/Fli oncoprotein-driven transcription. A673 NR0B1-luciferase reporter, viability-normalised. inhibition, % at 12.6 µM. 350,000 compounds, 0.67% hits;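 active = mean inhibition of at least 50% after viability correction, with every replicate also passing that limit; inconclusive = mean reaches 50% but only one of two replicates passes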;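 note: firefly luciferase signal divided by Alamar Blue viability fluorescence both relative to DMSO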
Shn3 inh set2 = inhibitors of Schnurri-3 3'UTR reporter in osteoblasts; Clone20 osteoblast Shn3 3'UTR firefly luciferase, 24 h; 360,000 compounds, 0.52% hits; inhibition, % at 12.5 µM;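 active = mean inhibition of at least 75% with every replicate also reaching 75%; inconclusive = mean inhibition at least 75% but some replicate below; inactive = mean inhibition below 75%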
Large screens that a line does not name were inactive. Rows were chosen to be rich in hits. Some 2.2% of all compounds tested hit in one or more screens of this group.

O=C1c2ccccc2-c2nnc(-c3ccccc3)cc21	none (no result: PAX8 inh HTS, LGR2 antag, EWS-Fli block)
COC(=O)C1=C(C)N(Cc2cccc(C(F)(F)F)c2)C(=NCc2ccc(OC)cc2)NC1c1cccc(C(F)(F)F)c1 (configuration not stated)	PAX8 inh HTS 77 (no result: LMP1 NFkB inh, MITF TRPM1 inh, Shn3 inh set2)
C[C@@H]1CN([C@@H](C)CO)C(=O)c2cc(NC(=O)Cc3ccccc3)ccc2O[C@@H](C)CCCCO[C@@H]1CN(C)C(=O)Nc1ccc2c(c1)OCO2	none (no result: LMP1 NFkB inh, MITF TRPM1 inh, Shn3 inh set2)
O=C(N[C@H]1CC[C@H](CCn2cc(C3(O)CCCC3)nn2)O[C@@H]1CO)c1ccccc1F	none (no result: LMP1 NFkB inh, MITF TRPM1 inh, Shn3 inh set2)
N/C(=N\OC(=O)c1ccc(Cl)cc1[N+](=O)[O-])c1ccccn1	none
Cc1ccccc1NC(=O)c1ccc(F)c(S(=O)(=O)N2CCN(c3ccccn3)CC2)c1	none (no result: PAX8 inh HTS)
CC(=NNC(=S)N1CC2CCC(CC2)C1)c1ccncn1	MITF TRPM1 inh 78, Shn3 inh set2 88
CC(C)(C)c1nnc(NC(=O)CCS(=O)(=O)c2ccccc2)s1	PAX8 inh HTS 96.8
CCCNC(=O)C[C@@H]1CC[C@H]2[C@@H](COc3ccc(NC(=O)c4cccc(Cl)c4)cc3C(=O)N2C)O1	none (no result: LMP1 NFkB inh, MITF TRPM1 inh, Shn3 inh set2)
COc1ccc(CN(C)C[C@@H]2Oc3c(NC(=O)CCCCCC(=O)Nc4ccccc4N)cccc3C(=O)N([C@@H](C)CO)C[C@H]2C)cc1	none (no result: LMP1 NFkB inh, MITF TRPM1 inh, EWS-Fli block, Shn3 inh set2)
O=C1N[C@@H](Cc2c[nH]c3ccccc23)COC(=O)[C@H](Cc2ccc(F)cc2)C/C=C\C[C@H]1CC(=O)N(CCO)Cc1ccccc1	LMP1 NFkB inh 43
Cc1ccc(-c2cnc3c(c2)C(=O)N([C@H](C)CO)C[C@H](C)[C@H](CN(C)C(=O)Cc2ccccc2)O3)cc1	none (no result: LMP1 NFkB inh, MITF TRPM1 inh, PAX8 inh HTS, Shn3 inh set2)
O=C(NCCc1csc(-c2cccnc2)n1)c1ccccc1	none
O=C(O)CCN1C(=O)C(=C2CCCCCC2)SC1=S	none (no result: PAX8 inh HTS, LGR2 antag, EWS-Fli block)
CCOC(=O)C1=C(c2ccccc2)NC(=O)NC1c1ccc(O)c(Cl)c1 (configuration not stated)	PAX8 inh HTS 69.6, EWS-Fli block 68.2
COc1ccc(S(=O)(=O)Nc2cccc3c2O[C@@H](CN(C)C(=O)Nc2ccc4c(c2)OCO4)[C@H](C)CN([C@@H](C)CO)C3=O)cc1	none (no result: LMP1 NFkB inh, MITF TRPM1 inh, PAX8 inh HTS, Shn3 inh set2)
O=C(/C=C/c1cccs1)c1ccc(N2CCOCC2)cc1	LGR2 antag 93
COc1ccc2nc3cc(Cl)ccc3c(Nc3ccc(O)c(CN4CCN(C)CC4)c3)c2c1	MITF TRPM1 inh 106
NC(=O)NCC#Cc1ccc2c(c1)[C@]1(C(=O)N2)[C@H](c2ccccc2OCCO)N2[C@H](c3ccccc3)[C@H](c3ccccc3)OC(=O)[C@H]2[C@@H]1C(=O)N1CCCCCCC1	none (no result: LMP1 NFkB inh, MITF TRPM1 inh, LGR2 antag, Shn3 inh set2)
COc1ccc(C2=NN(C(=O)COC(=O)c3ccc(S(C)(=O)=O)c([N+](=O)[O-])c3)C(c3ccco3)C2)cc1 (configuration not stated)	MITF TRPM1 inh 81.0
N/C(=N\OC(=O)c1ccc(Cl)cc1Cl)c1ccccn1	LMP1 NFkB inh 56, PAX8 inh HTS 77, LGR2 antag 93 (no result: EWS-Fli block)
CN1c2ccc(C#Cc3cccnc3)cc2[C@H]2[C@H](CCN2S(=O)(=O)c2ccccc2F)[C@@H]1CO	none (no result: LMP1 NFkB inh, MITF TRPM1 inh, Shn3 inh set2)
O=C1O[C@H](c2ccccc2)[C@H](c2ccccc2)N2[C@H]1[C@@H](C(=O)N1CCCCCCC1)[C@]1(C(=O)Nc3ccccc31)[C@H]2c1ccccc1OCCO	PAX8 inh HTS 79 (no result: LMP1 NFkB inh, MITF TRPM1 inh, LGR2 antag, Shn3 inh set2)
CN(C)CCCNC(=O)C[C@H]1C[C@H](C(=O)N2CCCCC2)[C@@]2(CCc3ccccc3)c3[nH]c4cc(-c5ccco5)ccc4c3CCN2C1=O	MITF TRPM1 inh 92
COc1ccc(/C=C/C(=O)Nc2ccccc2C(=O)O)cc1OC	LGR2 antag 81.4
O=C1O[C@@H](c2ccccc2)[C@@H](c2ccccc2)N2[C@@H](c3ccccc3OCCO)[C@]3(C(=O)Nc4ccc(C#CCCO)cc43)[C@@H](C(=O)N3CCCCCCC3)[C@H]12	PAX8 inh HTS 93 (no result: LMP1 NFkB inh, MITF TRPM1 inh, LGR2 antag, Shn3 inh set2)
CCC(=O)N(C)C[C@@H]1Oc2cc(-c3ccccc3C)ccc2S(=O)(=O)N([C@@H](C)CO)C[C@H]1C	none (no result: LMP1 NFkB inh, MITF TRPM1 inh, PAX8 inh HTS, Shn3 inh set2)
C[C@@H](NC(=O)c1nc[nH]c1C(=O)N[C@@H](Cc1ccccc1)C(=O)OC(C)(C)C)c1ccccc1	PAX8 inh HTS 95.3
